PubChem BioAssay (EPA / NIEHS)
Several values for one entry are separate records, joined by “and”; a condition that tells them apart may be missing. Equal values may be shown once. Some compounds were tested as several samples or in several runs, with calls that do not always agree. Activity calls are given as the source filed them. Rule for the calls: active = hit-call score of the fitted dose curve at least 0.9, where 1 is the maximum; inactive = score below 0.9.

Read-out: Human Leukocyte Antigen - DR isotype (HLADR), HLA-DRA (gene 3122)
Test: BSK_CASM3C_HLADR: BioMAP Diversity Plus: CASM3C Assay for Human Leukocyte Antigen - DR isotype (HLADR) Biomarker Activity (AID 2283043);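 note: cell-surface HLA-DR protein level quantified by ELISA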
Conditions: primary human coronary artery smooth muscle cells; actives raise or lower the signal
For `O=c1[nH]c(Cl)c(Cl)cc1Cl`, the outcome was “inactive”. With `O=C(O)CCCc1ccc(N(CCCl)CCCl)cc1` the AC50 was 15.9 µM (active) and 20 µM (active). For `COC(C)(C)CCC[C@H](C)C/C=C/C(C)=C/C(=O)OC(C)C`, the AC50 was 20 µM (active). In the case of `O=P1(NCCCl)OCCCN1CCCl` (stereo unspecified), the outcome is reported as “inactive”. In the case of `O=S(=O)(c1ccccc1)c1ccccc1`, the outcome is reported as “inactive”. With `Clc1ccc(-c2ccccc2)cc1` the outcome was “inactive”. In the case of `Oc1cc(Cl)ccc1Cl`, the outcome is reported as “inactive”.

Read-out: Macrophage colony-stimulating factor (MCSF), CSF1 (gene 1435)
Test: BSK_CASM3C_MCSF: BioMAP Diversity Plus: CASM3C Assay for Macrophage colony-stimulating factor (MCSF) Biomarker Activity (AID 2283044);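 note: M-CSF protein amount quantified by ELISA after 24 h exposure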
Conditions: primary human coronary artery smooth muscle cells; actives raise or lower the signal
With `Nc1ccc(-c2ccc(N)c(N)c2)cc1N` the AC50 was 8.36 µM (active). In the case of `O=c1[nH]c(Cl)c(Cl)cc1Cl`, the outcome is reported as “inactive”. For `O=C(O)CCCc1ccc(N(CCCl)CCCl)cc1`, the AC50 was 17 µM (active) and 15.7 µM (active). For `COC(C)(C)CCC[C@H](C)C/C=C/C(C)=C/C(=O)OC(C)C`, the AC50 was 13.7 µM (active). In the case of `O=P1(NCCCl)OCCCN1CCCl` (stereo unspecified), the outcome is reported as “inactive”. With `O=S(=O)(c1ccccc1)c1ccccc1` the outcome was “inactive”. In the case of `Clc1ccc(-c2ccccc2)cc1`, the outcome is reported as “inactive”. For `Oc1cc(Cl)ccc1Cl`, the outcome was “inactive”.

Read-out: Low-density lipoprotein receptor (LDLR), LDLR (gene 3949)
Test: BSK_CASM3C_LDLR: BioMAP Diversity Plus: CASM3C Assay for Low-density lipoprotein receptor (LDLR) Biomarker Activity (AID 2283045);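 note: LDLR protein level on the cell surface quantified by ELISA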
Conditions: primary human coronary artery smooth muscle cells; actives raise or lower the signal
In the case of `Nc1ccc(-c2ccc(N)c(N)c2)cc1N`, the outcome is reported as “inactive”. With `O=c1[nH]c(Cl)c(Cl)cc1Cl` the outcome was “inactive”. For `O=C(O)CCCc1ccc(N(CCCl)CCCl)cc1`, the AC50 was 20 µM (active) and the outcome was “inactive”. In the case of `COC(C)(C)CCC[C@H](C)C/C=C/C(C)=C/C(=O)OC(C)C`, the AC50 is reported as 10.2 µM (active). For `O=P1(NCCCl)OCCCN1CCCl` (stereo unspecified), the outcome was “inactive”. For `O=S(=O)(c1ccccc1)c1ccccc1`, the outcome was “inactive”. In the case of `Clc1ccc(-c2ccccc2)cc1`, the outcome is reported as “inactive”. In the case of `Oc1cc(Cl)ccc1Cl`, the outcome is reported as “inactive”.

Read-out: Monocyte Chemoattractant Protein-1 (MCP1), CCL2 (gene 6347)
Test: BSK_CASM3C_MCP1: BioMAP Diversity Plus: CASM3C Assay for Monocyte Chemoattractant Protein-1 (MCP1) Biomarker Activity (AID 2283046);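 note: MCP-1 level quantified by ELISA 24 h after dosing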
Conditions: primary human coronary artery smooth muscle cells; actives raise or lower the signal
For `Nc1ccc(-c2ccc(N)c(N)c2)cc1N`, the outcome was “inactive”. In the case of `O=c1[nH]c(Cl)c(Cl)cc1Cl`, the outcome is reported as “inactive”. In the case of `O=C(O)CCCc1ccc(N(CCCl)CCCl)cc1`, the AC50 is reported as 24 µM (active) and 20 µM (active). For `COC(C)(C)CCC[C@H](C)C/C=C/C(C)=C/C(=O)OC(C)C`, the outcome was “inactive”. With `O=P1(NCCCl)OCCCN1CCCl` (stereo unspecified) the outcome was “inactive”. With `O=S(=O)(c1ccccc1)c1ccccc1` the outcome was “inactive”. In the case of `Clc1ccc(-c2ccccc2)cc1`, the outcome is reported as “inactive”. With `Oc1cc(Cl)ccc1Cl` the outcome was “inactive”.

Read-out: not listed separately
Test: BSK_CASM3C_Proliferation: Cell Proliferation Assessment in the BioMAP Diversity Plus: CASM3C Assay (AID 2283047);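 note: sulforhodamine B total protein stain as relative cell number at 560 nm; sub-confluent cells exposed 48 h before staining; fitted both ways against DMSO so gain or loss of cell number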
Conditions: primary human coronary artery smooth muscle cells
In the case of `Nc1ccc(-c2ccc(N)c(N)c2)cc1N`, the outcome is reported as “inactive”. With `O=c1[nH]c(Cl)c(Cl)cc1Cl` the outcome was “inactive”. With `O=C(O)CCCc1ccc(N(CCCl)CCCl)cc1` the AC50 was 20 µM (active) and 1.6 µM (active). With `COC(C)(C)CCC[C@H](C)C/C=C/C(C)=C/C(=O)OC(C)C` the AC50 was 17.2 µM (active). In the case of `O=P1(NCCCl)OCCCN1CCCl` (stereo unspecified), the outcome is reported as “inactive”. For `O=S(=O)(c1ccccc1)c1ccccc1`, the outcome was “inactive”. In the case of `Clc1ccc(-c2ccccc2)cc1`, the outcome is reported as “inactive”. With `Oc1cc(Cl)ccc1Cl` the outcome was “inactive”.

Read-out: Monokine induced gamma interferon (MIG), CXCL9 (gene 4283)
Test: BSK_CASM3C_MIG: BioMAP Diversity Plus: CASM3C Assay for Monokine induced gamma interferon (MIG) Biomarker Activity (AID 2283048);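 note: MIG protein level measured by ELISA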
Conditions: primary human coronary artery smooth muscle cells; actives raise or lower the signal
In the case of `O=c1[nH]c(Cl)c(Cl)cc1Cl`, the outcome is reported as “inactive”. In the case of `O=C(O)CCCc1ccc(N(CCCl)CCCl)cc1`, the AC50 is reported as 30.8 µM (active) and 20 µM (active). In the case of `COC(C)(C)CCC[C@H](C)C/C=C/C(C)=C/C(=O)OC(C)C`, the AC50 is reported as 29.9 µM (active). For `O=P1(NCCCl)OCCCN1CCCl` (stereo unspecified), the outcome was “inactive”. In the case of `O=S(=O)(c1ccccc1)c1ccccc1`, the outcome is reported as “inactive”. For `Clc1ccc(-c2ccccc2)cc1`, the outcome was “inactive”. With `Oc1cc(Cl)ccc1Cl` the outcome was “inactive”.

Read-out: serum amyloid A (SAA), SAA1 (gene 6288)
Test: BSK_CASM3C_SAA: BioMAP Diversity Plus: CASM3C Assay for serum amyloid A (SAA) Biomarker Activity (AID 2283049);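 note: SAA protein level quantified by ELISA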
Conditions: primary human coronary artery smooth muscle cells; actives raise or lower the signal
In the case of `Nc1ccc(-c2ccc(N)c(N)c2)cc1N`, the outcome is reported as “inactive”. With `O=c1[nH]c(Cl)c(Cl)cc1Cl` the outcome was “inactive”. For `O=C(O)CCCc1ccc(N(CCCl)CCCl)cc1`, the outcome was “inactive” and the AC50 was 20 µM (active). For `COC(C)(C)CCC[C@H](C)C/C=C/C(C)=C/C(=O)OC(C)C`, the outcome was “inactive”. For `O=P1(NCCCl)OCCCN1CCCl` (stereo unspecified), the outcome was “inactive”. For `O=S(=O)(c1ccccc1)c1ccccc1`, the outcome was “inactive”. For `Clc1ccc(-c2ccccc2)cc1`, the outcome was “inactive”. With `Oc1cc(Cl)ccc1Cl` the outcome was “inactive”.

Read-out: not listed separately
Test: BSK_CASM3C_SRB: Viability Assessment in the BioMAP Diversity Plus: CASM3C Assay (AID 2283050);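 note: total protein by SRB staining as cytotoxicity measure in parallel cultures; cells exposed to compound for 24 h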
Conditions: primary human coronary artery smooth muscle cells
For `Nc1ccc(-c2ccc(N)c(N)c2)cc1N`, the outcome was “inactive”. With `O=c1[nH]c(Cl)c(Cl)cc1Cl` the outcome was “inactive”. In the case of `O=C(O)CCCc1ccc(N(CCCl)CCCl)cc1`, the AC50 is reported as 24.8 µM (active) and 20 µM (active). In the case of `COC(C)(C)CCC[C@H](C)C/C=C/C(C)=C/C(=O)OC(C)C`, the outcome is reported as “inactive”. For `O=P1(NCCCl)OCCCN1CCCl` (stereo unspecified), the outcome was “inactive”. In the case of `O=S(=O)(c1ccccc1)c1ccccc1`, the outcome is reported as “inactive”. For `Clc1ccc(-c2ccccc2)cc1`, the outcome was “inactive”. For `Oc1cc(Cl)ccc1Cl`, the outcome was “inactive”.

Read-out: Thrombomodulin, THBD (gene 7056)
Test: BSK_CASM3C_Thrombomodulin: BioMAP Diversity Plus: CASM3C Assay for Thrombomodulin Biomarker Activity (AID 2283051);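 note: thrombomodulin protein level measured by ELISA 24 h after dosing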
Conditions: primary human coronary artery smooth muscle cells; actives raise or lower the signal
In the case of `Nc1ccc(-c2ccc(N)c(N)c2)cc1N`, the outcome is reported as “inactive”. For `O=c1[nH]c(Cl)c(Cl)cc1Cl`, the outcome was “inactive”. In the case of `O=C(O)CCCc1ccc(N(CCCl)CCCl)cc1`, the outcome is reported as “inactive” and the AC50 is reported as 5.06 µM (active). For `COC(C)(C)CCC[C@H](C)C/C=C/C(C)=C/C(=O)OC(C)C`, the AC50 was 14.3 µM (active). For `O=P1(NCCCl)OCCCN1CCCl` (stereo unspecified), the outcome was “inactive”. With `O=S(=O)(c1ccccc1)c1ccccc1` the outcome was “inactive”. In the case of `Clc1ccc(-c2ccccc2)cc1`, the outcome is reported as “inactive”. With `Oc1cc(Cl)ccc1Cl` the outcome was “inactive”.

Read-out: Tissue Factor, F3 (gene 2152)
Test: BSK_CASM3C_TissueFactor: BioMAP Diversity Plus: CASM3C Assay for Tissue Factor Biomarker Activity (AID 2283052);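 note: cell surface tissue factor protein level read by ELISA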
Conditions: primary human coronary artery smooth muscle cells; actives raise or lower the signal
For `Nc1ccc(-c2ccc(N)c(N)c2)cc1N`, the AC50 was 11.3 µM (active). With `O=c1[nH]c(Cl)c(Cl)cc1Cl` the outcome was “inactive”. In the case of `O=C(O)CCCc1ccc(N(CCCl)CCCl)cc1`, the AC50 is reported as 15.2 µM (active) and 5.57 µM (active). For `COC(C)(C)CCC[C@H](C)C/C=C/C(C)=C/C(=O)OC(C)C`, the AC50 was 20 µM (active). In the case of `O=P1(NCCCl)OCCCN1CCCl` (stereo unspecified), the outcome is reported as “inactive”. For `O=S(=O)(c1ccccc1)c1ccccc1`, the outcome was “inactive”. In the case of `Clc1ccc(-c2ccccc2)cc1`, the outcome is reported as “inactive”. For `Oc1cc(Cl)ccc1Cl`, the outcome was “inactive”.
